# According to PubChem BioAssay (NCATS):
# Where “and” joins values, the source holds several entries; their conditions need not be identical. Equal values may be shown once. Results filed as inconclusive are left out. Calls of active or inactive are those of the source. Unless noted, the call rests on the fitted dose curve; in most records, active means well fitted curve in the direction sought with a large enough effect; inconclusive means small, poorly fitted or top-dose-only effect, or another doubt; inactive means no such curve, though single readings can be large; an effect the other way counts as inactive or inconclusive.
# Assays:
# [1] = target: Lysosomal acid glucosylceramidase (Homo sapiens) (UniProt P04062); assay: Glucocerebrosidase-p2 (AID 348; in the data active means potency below about 10 µM; further: potency means the concentration at half of the fitted maximal effect); details: purified GBA, blue fluorogenic substrate, 40 min
# Lysosomal acid glucosylceramidase (Homo sapiens), sequence (P04062 whole entry, looked up): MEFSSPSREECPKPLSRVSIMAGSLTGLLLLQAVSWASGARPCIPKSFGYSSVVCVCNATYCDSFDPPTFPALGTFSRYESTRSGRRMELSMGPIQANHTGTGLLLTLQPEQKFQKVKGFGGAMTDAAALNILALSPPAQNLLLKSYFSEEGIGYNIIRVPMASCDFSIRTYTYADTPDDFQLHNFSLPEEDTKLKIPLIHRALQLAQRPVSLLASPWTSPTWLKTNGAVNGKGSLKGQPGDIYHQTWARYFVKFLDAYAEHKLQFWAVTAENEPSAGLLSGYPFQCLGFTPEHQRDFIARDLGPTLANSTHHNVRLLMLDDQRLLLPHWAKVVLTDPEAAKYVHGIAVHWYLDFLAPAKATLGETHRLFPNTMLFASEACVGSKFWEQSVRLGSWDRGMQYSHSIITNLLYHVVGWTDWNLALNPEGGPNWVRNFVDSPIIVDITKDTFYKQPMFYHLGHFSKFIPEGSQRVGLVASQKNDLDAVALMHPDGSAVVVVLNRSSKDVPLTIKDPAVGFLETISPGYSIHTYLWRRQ
# Procedure, shortened: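 Compounds titrated from 0.6 nM upwards against 0.2 nM enzyme in pH 5.9 citric acid/KH2PO4, taurocholate, tween-20; blue fluorogenic substrate 80 uM, 40 min room temperature, stopped and read Ex 365/Em 440 for AC50.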
# [2] = AP1 Signaling Pathway (AID 357; active means well fitted curve in either direction with a large enough effect, not every such curve was filed as active;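 further: ME-180 reporter cells stimulated with EGF at its EC50 level; on the % scale 0 is the no-effect control and ±100 the full control effect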); details: ME-180 AP-1-bla reporter, EGF-induced, beta-lactamase ratio, 5 h
# Procedure, shortened: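 Beta-lactamase reporter under AP-1 response element, ME-180 background. Stimulus: EC50 EGF. Compound exposure 5 h, 37 °C. Detection: CCF4, 2.5 h RT, 460/530 nm. Values: AC50 from titration.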
# [3] = target: Cytochrome P450 1A2 (Homo sapiens) (UniProt P05177); assay: p450-cyp1a2 (AID 410; calls by dose curve; further: potency means the concentration at half of the fitted maximal effect;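 on activity change, negative = inhibition: -100% = full effect of reference inhibitor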); details: recombinant CYP1A2, luciferin-ME demethylation, luminescence; series mostly up to 57 µM
# Cytochrome P450 1A2 (Homo sapiens), sequence (P05177 whole entry, looked up): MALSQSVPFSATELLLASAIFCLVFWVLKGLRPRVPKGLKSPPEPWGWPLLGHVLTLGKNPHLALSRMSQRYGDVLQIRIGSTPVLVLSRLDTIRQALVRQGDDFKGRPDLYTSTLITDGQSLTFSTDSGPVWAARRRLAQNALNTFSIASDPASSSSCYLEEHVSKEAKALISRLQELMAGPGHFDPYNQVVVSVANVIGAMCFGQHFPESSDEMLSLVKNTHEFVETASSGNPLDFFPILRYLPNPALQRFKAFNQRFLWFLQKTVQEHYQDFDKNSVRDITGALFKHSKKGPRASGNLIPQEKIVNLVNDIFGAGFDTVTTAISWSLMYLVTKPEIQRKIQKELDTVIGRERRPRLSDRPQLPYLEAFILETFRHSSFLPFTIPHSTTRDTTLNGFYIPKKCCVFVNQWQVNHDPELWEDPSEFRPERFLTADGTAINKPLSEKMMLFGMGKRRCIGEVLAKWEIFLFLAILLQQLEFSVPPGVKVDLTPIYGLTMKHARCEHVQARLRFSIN
# Procedure, shortened: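 Luminescent readout of luciferin formed from Luciferin-ME by human CYP1A2; data normalized against complete inhibition by 57 uM furafylline. Enzyme 20nM, substrate 100uM at Km, 100mM KPO4 buffer, 60 min reaction at room temperature.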
# [4] = NFAT Signaling Pathway (AID 444; active means well fitted curve in either direction with a large enough effect, not every such curve was filed as active;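 further: carbachol stimulus at about its EC50 of 1 µM final; on the % scale 0 is the no-effect control and ±100 the full control effect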); details: Jurkat NFAT-bla M1, carbachol, beta-lactamase ratio, 5 h; at 7.69 µM (top of the series) unless noted
# Procedure, shortened: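 Jurkat cells with NFAT-driven β-lactamase reporter and co-expressed M1 receptor, stimulated with carbachol (final 1 uM, ~EC50), compound titration, 5 h at 37 °C. CCF4 loaded 1 h at RT; 460/530 nm ratio gave %activity and AC50.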
# [5] = Stat Signaling Pathway (AID 446; active means well fitted curve in either direction with a large enough effect, not every such curve was filed as active;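 further: ME-180 cervical cancer cells given 40 pM IL-6 alongside compound; SIE-controlled beta-lactamase reporter measured as 460/530 nm FRET emission ratio; on the % scale 0 is the no-effect control and ±100 the full control effect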); details: ME-180 SIE beta-lactamase reporter, IL-6 stimulated, 5 h
# Procedure, shortened: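 ME-180 SIE-bla cells; overnight plating; cpd + IL-6 40 pM, 5 h, 37 C; LiveBLAzer 2.5 h RT; 460/530 nm emission ratio. Normalized to 300 pM IL-6 and 125 nM JAK inhibitor controls.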
# [6] = target: Glucocorticoid receptor (Homo sapiens) (UniProt P04150); assay: GR-GFP Redistribution (AID 450;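 active means compounds whose dose series gives a full or clear partial fitted curve of increased nuclear translocation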; further: potency means the concentration at half of the fitted maximal effect); details: U2OS GR-GFP nuclear translocation, laser cytometry, 2 h
# Glucocorticoid receptor (Homo sapiens), sequence (P04150 whole entry, looked up, the tested form may be a part): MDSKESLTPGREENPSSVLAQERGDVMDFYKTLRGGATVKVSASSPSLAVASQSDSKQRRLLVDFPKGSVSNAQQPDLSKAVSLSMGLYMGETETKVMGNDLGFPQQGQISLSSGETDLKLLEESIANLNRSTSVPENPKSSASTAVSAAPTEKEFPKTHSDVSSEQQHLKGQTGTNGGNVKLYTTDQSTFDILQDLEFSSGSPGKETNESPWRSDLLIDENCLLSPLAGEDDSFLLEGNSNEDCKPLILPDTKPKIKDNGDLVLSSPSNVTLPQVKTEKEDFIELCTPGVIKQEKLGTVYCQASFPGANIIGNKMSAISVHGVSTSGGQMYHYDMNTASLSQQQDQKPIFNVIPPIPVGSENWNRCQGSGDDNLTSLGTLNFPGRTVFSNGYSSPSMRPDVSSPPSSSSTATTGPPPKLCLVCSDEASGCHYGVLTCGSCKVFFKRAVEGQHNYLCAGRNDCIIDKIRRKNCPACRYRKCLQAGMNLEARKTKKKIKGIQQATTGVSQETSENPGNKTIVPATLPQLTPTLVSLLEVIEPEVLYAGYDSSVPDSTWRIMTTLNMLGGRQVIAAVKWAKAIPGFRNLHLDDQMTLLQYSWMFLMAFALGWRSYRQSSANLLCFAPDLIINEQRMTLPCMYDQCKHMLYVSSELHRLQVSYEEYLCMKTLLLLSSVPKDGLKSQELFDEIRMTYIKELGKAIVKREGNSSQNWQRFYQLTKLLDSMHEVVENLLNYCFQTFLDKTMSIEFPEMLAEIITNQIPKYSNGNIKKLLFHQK
# [7] = target: Glucocorticoid receptor (Homo sapiens) (UniProt P04150); assay: GR-EFC Redistribution (AID 451; calls by dose curve; further: potency means the concentration at half of the fitted maximal effect); details: CHO-K1 GR-EFC translocation, beta-gal luminescence, 2 h
# Procedure, shortened: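 CHO-K1 cells expressing nuclear EA and GR-ED fragments of b-gal; compounds titrated up to 46 uM final, 2 h at 37 C. GR nuclear translocation read as complemented b-gal luminescence after 1 h RT detection.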
# [8] = target: Mitogen-activated protein kinase 10 (Mus musculus) (UniProt Q61831); assay: JNK3 AlphaScreen Assay (AID 530; active means well fitted curve in either direction with a large enough effect, not every such curve was filed as active;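 further: kinase came from lysate of stimulated human HepG2 cells; signal reports phosphorylation of biotinylated GST-cJun 1-79 at Ser73 with 10 µM ATP; on the % scale 0 is the no-effect control and ±100 the full control effect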); details: JNK3 lysate, c-Jun phosphorylation; series mostly up to 57.1 µM
# Procedure, shortened: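 Pre-activated (IL-1β/TNFα) JNK3 in HepG2 lysates phosphorylates biotin-GST-cJun(1-79), 10 uM ATP; anti-phospho-cJun(Ser73) AlphaScreen read at room temperature, pH 7.6 Tris buffer. Compounds pre-incubated 15 min as titrations.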
# [9] = target: Cytochrome P450 3A4 (Homo sapiens) (UniProt P08684); assay: qHTS Assay for Inhibitors and Substrates of Cytochrome P450 3A4 (AID 884); details: recombinant CYP3A4, Luciferin-PPXE luminescence; series mostly up to 57.1 µM; further: nearly all actives have a fitted effect of over 50% in size; further: potency means the concentration at half of the fitted maximal effect
# Cytochrome P450 3A4 (Homo sapiens), sequence (P08684 whole entry, looked up): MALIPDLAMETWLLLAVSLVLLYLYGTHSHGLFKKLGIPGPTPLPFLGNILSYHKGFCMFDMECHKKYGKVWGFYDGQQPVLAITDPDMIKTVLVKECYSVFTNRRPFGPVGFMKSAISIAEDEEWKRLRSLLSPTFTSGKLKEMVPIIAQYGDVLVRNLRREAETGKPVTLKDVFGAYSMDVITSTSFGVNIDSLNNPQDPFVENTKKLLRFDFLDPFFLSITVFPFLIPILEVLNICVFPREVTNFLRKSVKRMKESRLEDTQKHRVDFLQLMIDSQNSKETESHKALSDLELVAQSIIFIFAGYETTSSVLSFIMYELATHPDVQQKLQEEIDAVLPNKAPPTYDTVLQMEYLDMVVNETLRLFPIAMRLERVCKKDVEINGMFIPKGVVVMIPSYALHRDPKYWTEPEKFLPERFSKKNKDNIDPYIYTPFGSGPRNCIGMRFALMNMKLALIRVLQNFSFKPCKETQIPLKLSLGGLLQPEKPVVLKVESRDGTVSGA
# Procedure, shortened: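 20 nM human CYP3A4 with 25 uM Luciferin-PPXE (at KM) in 200 mM KPO4, preincubated 10 min with compound; NADPH regeneration started a 60 min RT reaction. Luciferin detected by luminescence, normalized to 57 uM ketoconazole as full inhibition.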
# [10] = target: Cytochrome P450 3A4 (Homo sapiens) (UniProt P08684); assay: qHTS Assay for Activators of Cytochrome P450 3A4 (AID 885); details: recombinant CYP3A4, Luciferin-PPXE luminescence, 60 min; series mostly up to 57.1 µM; further: nearly all actives have a fitted effect of over 65% in size
# Procedure, shortened: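 20nM CYP3A4 + 25uM Luciferin-PPXE (=KM), 200mM KPO4; cpd 10 min RT; NADPH regen, 60 min RT; stop w/ detection buffer, 20 min; luminescence. Normalized to 57 uM ketoconazole.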
# [11] = Confirmation and Secondary Assay for Modulators of Hemoglobin Beta Chain Splicing at IVS2 654 locus (AID 910); details: HeLa EGFP-654 splicing reporter, GFP fluorescence, 48 h; series mostly up to 38.3 µM;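 further: HeLa cells stably carrying EGFP split by mutant beta-globin IVS2-654 intron; % of control where 0% means no effect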
# Procedure, shortened: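 HeLa cells stably expressing EGFP interrupted by β-globin IVS2-654 intron, seeded overnight in Opti-MEM/2% FCS, then treated 2 days at 37 °C. Restored splicing read as total peak GFP intensity per well by laser scanning cytometry (488 nm excitation, 500–520 nm emission); 500 nM antisense PNA as control.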
# [12] = Confirmation and Secondary Assay for Modulators of Hemoglobin Beta Chain Splicing at IVS2 705 locus (AID 930); details: HeLa EGFP-705 splicing reporter, GFP fluorescence, 48 h; series mostly up to 38.3 µM;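 further: HeLa cells stably expressing the EGFP-705 splicing reporter; GFP fluorescence per well restored by corrected splicing of the IVS2-705 intron in EGFP; % of control where 0% means no effect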
# Procedure, shortened: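 Stable HeLa line with EGFP disrupted by mutant beta-globin intron 2 (705). Overnight attachment, then 2 days of compound at 37C, 5% CO2. Signal: peak GFP intensity summed over objects 5-250 µm.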
# [13] = qHTS Assay for Lipid Storage Modulators (AID 1519; calls by dose curve); details: Drosophila S3 cells, BODIPY lipid droplet/cell ratio, laser cytometry, cells loaded with oleic acid
# Procedure, shortened: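 Cells seeded at 5,000 per well were treated with compounds over a concentration series and loaded with oleic acid (400 uM, as added). Lipid droplet fluorescence (488 nm excitation, 500-530 nm channel) was read by laser-scanning cytometry and normalized to 20 uM Triacsin C.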
# [14] = target: 3',5'-cyclic-AMP phosphodiesterase 4B (Homo sapiens) (UniProt Q07343); assay: qHTS Assay for Inhibitors of PDE-IV (AID 607; active means well fitted activation curve with a large enough effect in the main read-out, with a control signal flat, not every such curve was filed as active; further: % of control where 0% means no effect); details: HEK293 ACTOne CNG channel cells, membrane potential fluorescence; series mostly up to 22.9 µM
# 3',5'-cyclic-AMP phosphodiesterase 4B (Homo sapiens), sequence (Q07343 whole entry, looked up): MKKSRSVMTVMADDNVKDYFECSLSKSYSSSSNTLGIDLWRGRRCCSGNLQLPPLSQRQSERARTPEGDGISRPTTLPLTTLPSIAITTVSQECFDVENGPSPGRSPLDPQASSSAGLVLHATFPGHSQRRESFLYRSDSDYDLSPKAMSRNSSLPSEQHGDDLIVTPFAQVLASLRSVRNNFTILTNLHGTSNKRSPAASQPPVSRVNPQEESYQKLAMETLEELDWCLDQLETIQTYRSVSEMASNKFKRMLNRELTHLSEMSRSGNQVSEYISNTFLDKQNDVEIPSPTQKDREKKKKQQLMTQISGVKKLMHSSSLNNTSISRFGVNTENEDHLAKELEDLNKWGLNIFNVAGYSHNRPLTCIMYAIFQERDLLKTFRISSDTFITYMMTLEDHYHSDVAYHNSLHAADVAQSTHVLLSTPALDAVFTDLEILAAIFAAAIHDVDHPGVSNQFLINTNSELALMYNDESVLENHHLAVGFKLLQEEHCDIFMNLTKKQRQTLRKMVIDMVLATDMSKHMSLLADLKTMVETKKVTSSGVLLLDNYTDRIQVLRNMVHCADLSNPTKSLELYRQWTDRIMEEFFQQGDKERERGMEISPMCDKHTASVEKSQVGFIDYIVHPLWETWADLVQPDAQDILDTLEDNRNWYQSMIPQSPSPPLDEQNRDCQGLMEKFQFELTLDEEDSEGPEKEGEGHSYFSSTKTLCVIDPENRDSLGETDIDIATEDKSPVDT
# Procedure, shortened: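 ACTOne HEK293 cells carry a modified cAMP-gated CNG channel and express endogenous PDE4; plated 1000 cells/well, compounds up to 22.9 uM final. Membrane-potential dye fluorescence (ex 535/em 590) was read; parental cells received 10 uM forskolin + 100 uM RO 20-1724.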
# [15] = target: Ubiquitin carboxyl-terminal hydrolase 1 (Homo sapiens) (UniProt O94782); assay: Inhibitors of USP1/UAF1: Pilot qHTS (AID 504865); details: purified USP1/UAF1, Ub-rhodamine cleavage fluorescence; series mostly up to 54.9 µM;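 further: rhodamine fluorescence freed from ubiquitin-rhodamine substrate followed over time; top concentration of the series differs between compounds; on the % scale 0 is the no-effect control and ±100 the full control effect; nearly all actives have a fitted effect of over 35% in size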
# Ubiquitin carboxyl-terminal hydrolase 1 (Homo sapiens), sequence (O94782 whole entry, looked up): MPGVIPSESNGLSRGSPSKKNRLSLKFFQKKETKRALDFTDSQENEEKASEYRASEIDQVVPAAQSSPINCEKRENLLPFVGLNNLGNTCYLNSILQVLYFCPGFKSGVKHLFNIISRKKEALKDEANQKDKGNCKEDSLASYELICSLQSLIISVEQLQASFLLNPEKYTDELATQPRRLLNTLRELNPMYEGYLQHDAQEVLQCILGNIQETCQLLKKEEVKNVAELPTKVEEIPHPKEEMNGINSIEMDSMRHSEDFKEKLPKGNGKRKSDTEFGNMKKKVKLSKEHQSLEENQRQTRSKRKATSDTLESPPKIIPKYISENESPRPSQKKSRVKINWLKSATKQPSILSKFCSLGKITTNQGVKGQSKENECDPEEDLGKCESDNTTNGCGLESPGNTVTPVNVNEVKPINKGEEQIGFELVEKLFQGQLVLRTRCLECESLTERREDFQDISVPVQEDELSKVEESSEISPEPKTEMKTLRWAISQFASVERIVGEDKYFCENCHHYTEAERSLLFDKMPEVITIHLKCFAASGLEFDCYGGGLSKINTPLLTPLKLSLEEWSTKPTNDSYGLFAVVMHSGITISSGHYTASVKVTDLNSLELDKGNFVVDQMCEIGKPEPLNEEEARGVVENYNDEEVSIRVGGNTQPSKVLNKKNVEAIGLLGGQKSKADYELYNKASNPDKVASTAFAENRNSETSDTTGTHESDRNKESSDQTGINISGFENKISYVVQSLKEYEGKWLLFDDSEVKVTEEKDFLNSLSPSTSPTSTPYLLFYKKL
# Procedure, shortened: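 USP1/UAF1 complex (1nM) preincubated with compound 15 min at room temperature, then Ub-Rho substrate (150nM final) added. Fluorescence read kinetically at 480/540 nm, 6 reads every 60 seconds. Buffer: 50mM HEPES pH 7.8, 0.5mM EDTA, 0.1 mg/ml BSA, 1mM TCEP, 0.01% Tween-20.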
# [16] = qHTS profiling for inhibitors of Plasmodium falciparum proliferation (AID 504749);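 further: 0% = DMSO vehicle and full inhibition = artemisinin control; nearly all actives have a fitted effect of over 60% in size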; details: P. falciparum in erythrocytes, SYBR Green DNA, 72 h, at 28.7 µM (top of the series)
# Procedure, shortened: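 P. falciparum-infected erythrocytes (0.3% parasitemia, 2.5% hematocrit) incubated with compound 72 h at 37 C, 5% CO2. Parasite DNA detected by SYBR Green after lysis, overnight at room temperature; normalised to 0.29 uM artemisinin and DMSO.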
# [17] = at 7.69 µM (top of the series) unless noted
# [18] = measured here: cell count channel max response
# [19] = measured here: lipid channel max response
structure (smiles),measurement,setting,value
Cc1cccc(CNc2nc(-c3ccoc3)nc3ccccc23)c1,Potency,[1],> 11.4 µM (inactive)
same,"activity change, negative = inhibition",[2]; [17],-0.544% (inactive)
same,Potency,[3],1.26 µM (active)
same,"activity change, negative = inhibition",[4],-3.51% (inactive)
same,"activity, negative = inhibition",[5]; [17],-10.1% (inactive)
same,Potency,[6],> 46 µM (inactive)
same,Potency,[7],> 46 µM (inactive)
same,Potency,[8],inactive
same,Potency,[9],6.31 µM (active)
same,Potency,[10],inactive
same,Potency,[11],inactive
same,outcome,[12],inactive
same,"activity change, negative = inhibition",[13]; at 57.5 µM (top of the series),11.1% (inactive)
same,max response,[13]; [18],-24.1%
same,max response,[13]; [19],-2.26%
CN1CCCC[C@@H]1CCN1c2ccccc2Sc2ccc(S(C)=O)cc21 (stereo partly specified),Potency,[1],> 11.4 µM (inactive)
same,"activity change, negative = inhibition",[2]; at 7.69 µM (top of the series),-6.82% (inactive)
same,"activity change, negative = inhibition",[2]; at 17.2 µM (top of the series),10.1% (inactive)
same,Potency,[3],inactive
same,"activity change, negative = inhibition",[4],1.36% (inactive)
same,"activity, negative = inhibition",[5]; at 7.69 µM (top of the series),0.0805% (inactive)
same,"activity, negative = inhibition",[5]; at 17.2 µM (top of the series),-1.79% (inactive)
same,Potency,[6],> 20.6 µM (inactive) and > 46 µM (inactive)
same,Potency,[7],> 20.6 µM (inactive) and > 9.22 µM (inactive)
same,Potency,[8],inactive
same,Potency,[14],inactive
same,"activity change, negative = inhibition",[13]; at 25.7 µM (top of the series),-3.11% (inactive)
same,max response,[13]; [18],-6.84%
same,max response,[13]; [19],-7.46%
same,Potency,[15],inactive
same,"activity, negative = inhibition",[16]; parasite line A,1.72% (inactive)
same,"activity, negative = inhibition",[16]; parasite line B,1.85% (inactive)
COc1ccccc1-c1ccc2ncnc(N(C)C)c2c1,Potency,[1],> 11.4 µM (inactive)
same,"activity change, negative = inhibition",[2]; [17],-19.5% (inactive)
same,Potency,[3],1.26 µM (active)
same,"activity change, negative = inhibition",[4],-2.93% (inactive)
same,"activity, negative = inhibition",[5]; [17],-12.7% (inactive)
same,Potency,[6],> 46 µM (inactive)
same,Potency,[7],> 46 µM (inactive)
same,Potency,[8],inactive
same,Potency,[9],5.01 µM (active)
same,Potency,[10],inactive
same,Potency,[11],inactive
same,outcome,[12],inactive
same,"activity change, negative = inhibition",[13]; at 57.5 µM (top of the series),4.68% (inactive)
same,max response,[13]; [18],-12.6%
same,max response,[13]; [19],-7.7%
CN(Cc1ccco1)c1ccnc(-c2cccc(NS(C)(=O)=O)c2)n1,Potency,[1],> 11.4 µM (inactive)
same,"activity change, negative = inhibition",[2]; [17],-9.76% (inactive)
same,Potency,[3],1.26 µM (active)
same,"activity change, negative = inhibition",[4],-2.37% (inactive)
same,"activity, negative = inhibition",[5]; [17],2.34% (inactive)
same,Potency,[6],> 46 µM (inactive)
same,Potency,[7],> 46 µM (inactive)
same,Potency,[8],inactive
same,Potency,[14],inactive
same,Potency,[9],6.31 µM (active)
same,Potency,[10],inactive
same,Potency,[11],inactive
same,"activity change, negative = inhibition",[13]; at 57.5 µM (top of the series),9.05% (inactive)
same,max response,[13]; [18],18.7%
same,max response,[13]; [19],26.7%
same,Potency,[15],inactive
Cc1occc(=O)c1O,Potency,[8],inactive
same,Potency,[9],inactive
same,Potency,[11],inactive
same,outcome,[12],inactive
same,"activity change, negative = inhibition",[13]; at 57.5 µM (top of the series),8.81% (inactive)
same,max response,[13]; [18],0.823%
same,max response,[13]; [19],13.2%
same,Potency,[15],inactive
Cc1cccc(CNc2nc(-c3cccc(NS(C)(=O)=O)c3)nc3ccccc23)c1,Potency,[1],> 11.4 µM (inactive)
same,"activity change, negative = inhibition",[2]; [17],-27.3% (inactive)
same,Potency,[3],15.8 µM (active)
same,"activity change, negative = inhibition",[4],-6.18% (inactive)
same,"activity, negative = inhibition",[5]; [17],-23% (inactive)
same,Potency,[6],> 46 µM (inactive)
same,Potency,[7],> 46 µM (inactive)
same,Potency,[8],inactive
same,Potency,[9],5.01 µM (active)
same,Potency,[10],inactive
same,Potency,[11],inactive
same,outcome,[12],inactive
same,"activity change, negative = inhibition",[13]; at 57.5 µM (top of the series),1.31% (inactive)
same,max response,[13]; [18],-11.9%
same,max response,[13]; [19],-11.1%
